# Source: article PMC7862700, “An all-to-all approach to the identification of sequence-specific readers for epigenetic DNA modifications on cytosine”
# Columns and labels:
# Test in all cases: DAPPL (digital affinity profiling via proximity ligation, sequencing); 10 mM Tris-HCl pH 7.5, 50 mM NaCl, 1 mM DTT, 4% glycerol, room temperature, 30 min; GST-TFs on glutathione beads, 16-mer random dsDNA library, 0.1% formaldehyde crosslink after washing; high values mean tight binding
# Conditions in all cases: protein: recombinant; tags: N-terminal GST; dsDNA, one strand shown
# FLI1 = molecular target: T1, FLI1 (Homo sapiens, UniProt Q01543 1-452)
# T1 sequence: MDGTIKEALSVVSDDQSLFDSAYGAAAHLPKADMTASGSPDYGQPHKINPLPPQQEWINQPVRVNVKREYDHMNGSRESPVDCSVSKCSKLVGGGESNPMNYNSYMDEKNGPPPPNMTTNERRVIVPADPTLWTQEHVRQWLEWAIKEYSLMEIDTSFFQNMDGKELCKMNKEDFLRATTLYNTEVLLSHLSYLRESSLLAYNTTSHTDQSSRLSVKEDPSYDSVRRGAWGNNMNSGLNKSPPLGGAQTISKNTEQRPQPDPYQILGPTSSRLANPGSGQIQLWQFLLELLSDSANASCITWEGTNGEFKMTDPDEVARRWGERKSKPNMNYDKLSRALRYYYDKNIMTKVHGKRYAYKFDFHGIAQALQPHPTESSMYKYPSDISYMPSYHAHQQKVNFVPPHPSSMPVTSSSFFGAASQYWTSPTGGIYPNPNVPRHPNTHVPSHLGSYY
# Procedure, shortened: (§1)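 Binding signal is given per hexamer as its read frequency for a factor divided by its frequency in the tag-only sample. GST-fused human transcription factors were expressed in yeast, captured on glutathione beads, barcoded with DNA and pooled with that sample, then incubated with 200 nmole of a 16-mer random double-stranded DNA library in Tris/NaCl/DTT/glycerol buffer for 30 min at room temperature. The pools were then washed, crosslinked, proximity-ligated, amplified by PCR and sequenced on an Illumina NextSeq500.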
# ELK1 = molecular target: T2, ELK1 (Homo sapiens, UniProt P19419 1-428)
# T2 sequence: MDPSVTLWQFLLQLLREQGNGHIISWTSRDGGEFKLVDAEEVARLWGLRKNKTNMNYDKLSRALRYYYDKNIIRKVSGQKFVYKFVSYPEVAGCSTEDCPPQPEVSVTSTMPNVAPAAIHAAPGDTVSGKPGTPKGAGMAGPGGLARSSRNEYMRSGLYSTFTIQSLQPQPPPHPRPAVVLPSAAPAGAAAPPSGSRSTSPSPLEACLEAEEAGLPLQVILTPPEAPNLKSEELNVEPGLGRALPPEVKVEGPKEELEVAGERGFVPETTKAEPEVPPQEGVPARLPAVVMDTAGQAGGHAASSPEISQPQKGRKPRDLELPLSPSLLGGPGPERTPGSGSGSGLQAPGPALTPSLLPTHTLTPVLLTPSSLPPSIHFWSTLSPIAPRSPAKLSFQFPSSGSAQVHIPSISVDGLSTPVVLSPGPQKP
# Procedure, shortened: as §1
# GABPA = molecular target: T3, GABPA (Homo sapiens, UniProt Q06546 1-454)
# T3 sequence: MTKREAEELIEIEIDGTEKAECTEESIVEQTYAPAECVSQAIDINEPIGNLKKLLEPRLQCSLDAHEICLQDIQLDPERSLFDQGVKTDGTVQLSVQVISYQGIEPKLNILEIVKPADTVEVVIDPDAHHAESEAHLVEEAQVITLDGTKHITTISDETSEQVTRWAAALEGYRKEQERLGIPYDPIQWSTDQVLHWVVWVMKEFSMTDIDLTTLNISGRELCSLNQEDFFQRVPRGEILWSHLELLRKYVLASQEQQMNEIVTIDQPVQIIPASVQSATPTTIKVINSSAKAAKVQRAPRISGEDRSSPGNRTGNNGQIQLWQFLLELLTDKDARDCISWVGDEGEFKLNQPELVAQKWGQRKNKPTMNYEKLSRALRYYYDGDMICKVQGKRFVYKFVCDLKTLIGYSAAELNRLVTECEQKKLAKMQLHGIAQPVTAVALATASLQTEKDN
# Procedure, shortened: as §1
# ERG = molecular target: T4, ERG (Homo sapiens, UniProt P11308 1-479)
# T4 sequence: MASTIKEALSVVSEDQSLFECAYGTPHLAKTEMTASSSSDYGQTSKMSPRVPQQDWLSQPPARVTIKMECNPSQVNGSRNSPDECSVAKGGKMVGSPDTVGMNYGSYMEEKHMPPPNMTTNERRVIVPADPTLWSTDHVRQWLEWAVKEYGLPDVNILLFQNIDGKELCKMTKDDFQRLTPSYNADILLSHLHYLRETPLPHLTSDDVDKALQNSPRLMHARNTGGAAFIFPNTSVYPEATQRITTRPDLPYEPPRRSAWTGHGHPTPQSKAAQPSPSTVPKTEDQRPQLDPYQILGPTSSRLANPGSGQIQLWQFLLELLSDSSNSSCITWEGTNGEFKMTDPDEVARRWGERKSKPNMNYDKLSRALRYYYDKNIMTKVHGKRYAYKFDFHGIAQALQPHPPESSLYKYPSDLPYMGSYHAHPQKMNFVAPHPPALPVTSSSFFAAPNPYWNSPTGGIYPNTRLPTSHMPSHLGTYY
# Procedure, shortened: as §1
# ELF1 = ELF1 (Homo sapiens, UniProt P32519 1-619)
# ELF1, sequence (P32519 whole entry): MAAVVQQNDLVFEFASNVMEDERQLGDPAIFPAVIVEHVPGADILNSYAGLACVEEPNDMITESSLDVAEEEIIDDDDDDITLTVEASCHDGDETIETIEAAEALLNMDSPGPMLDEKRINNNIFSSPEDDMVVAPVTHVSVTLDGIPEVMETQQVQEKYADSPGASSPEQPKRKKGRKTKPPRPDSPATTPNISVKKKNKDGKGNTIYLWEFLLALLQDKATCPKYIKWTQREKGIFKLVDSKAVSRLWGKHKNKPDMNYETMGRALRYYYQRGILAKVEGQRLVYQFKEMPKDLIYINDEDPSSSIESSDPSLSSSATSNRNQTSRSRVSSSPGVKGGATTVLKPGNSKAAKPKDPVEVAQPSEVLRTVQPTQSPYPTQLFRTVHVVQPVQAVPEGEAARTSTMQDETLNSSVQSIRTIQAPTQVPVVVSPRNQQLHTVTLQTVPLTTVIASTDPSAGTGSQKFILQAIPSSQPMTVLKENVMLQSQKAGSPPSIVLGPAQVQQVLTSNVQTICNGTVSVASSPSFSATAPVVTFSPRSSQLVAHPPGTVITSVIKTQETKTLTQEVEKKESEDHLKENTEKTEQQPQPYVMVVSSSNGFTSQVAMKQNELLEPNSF
# Procedure, shortened: as §1
# EHF = molecular target: T5, EHF (Homo sapiens, UniProt Q9NZC4 1-300)
# T5 sequence: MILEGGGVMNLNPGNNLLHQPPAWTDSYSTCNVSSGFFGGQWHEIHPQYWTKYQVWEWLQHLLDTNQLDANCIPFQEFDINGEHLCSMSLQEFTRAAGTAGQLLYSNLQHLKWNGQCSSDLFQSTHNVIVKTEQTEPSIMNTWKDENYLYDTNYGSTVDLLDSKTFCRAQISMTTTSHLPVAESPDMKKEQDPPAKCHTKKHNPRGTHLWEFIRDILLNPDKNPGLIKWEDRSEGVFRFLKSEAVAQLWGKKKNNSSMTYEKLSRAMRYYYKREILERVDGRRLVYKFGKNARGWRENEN
# Procedure, shortened: as §1
# SPI1 = SPI1 (Homo sapiens, UniProt P17947 1-270)
# Procedure, shortened: as §1
# SPIB = SPIB (Homo sapiens, UniProt Q01892 1-262)
# SPIB, sequence (Q01892 whole entry): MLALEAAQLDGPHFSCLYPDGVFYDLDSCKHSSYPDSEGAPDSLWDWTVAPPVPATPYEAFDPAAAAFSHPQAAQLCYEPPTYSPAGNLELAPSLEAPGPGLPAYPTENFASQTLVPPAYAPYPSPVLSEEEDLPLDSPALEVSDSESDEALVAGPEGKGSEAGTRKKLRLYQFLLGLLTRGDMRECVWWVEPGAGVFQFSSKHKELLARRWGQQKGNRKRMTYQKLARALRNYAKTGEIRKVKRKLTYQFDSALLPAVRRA
# Procedure, shortened: as §1
# ELK3 = molecular target: T6, ELK3 (Homo sapiens, UniProt P41970 1-407)
# T6 sequence: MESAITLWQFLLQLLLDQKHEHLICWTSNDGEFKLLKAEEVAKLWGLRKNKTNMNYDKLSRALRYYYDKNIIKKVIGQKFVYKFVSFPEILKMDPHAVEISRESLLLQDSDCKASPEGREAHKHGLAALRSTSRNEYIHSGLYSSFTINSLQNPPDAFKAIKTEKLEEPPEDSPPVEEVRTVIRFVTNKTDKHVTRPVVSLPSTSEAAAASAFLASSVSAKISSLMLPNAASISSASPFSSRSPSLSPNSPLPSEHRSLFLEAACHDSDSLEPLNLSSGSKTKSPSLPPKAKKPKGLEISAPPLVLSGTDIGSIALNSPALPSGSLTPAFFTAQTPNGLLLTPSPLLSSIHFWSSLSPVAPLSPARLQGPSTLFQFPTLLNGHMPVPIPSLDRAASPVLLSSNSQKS
# Procedure, shortened: as §1
sequence,measurement,setting,value
CTCAAC,binding signal,FLI1,"1.25 fold enrichment (6-mer frequency, TF over GST control)"
same,binding signal,ELK1,"1.32 fold enrichment (6-mer frequency, TF over GST control)"
same,binding signal,GABPA,"1.33 fold enrichment (6-mer frequency, TF over GST control)"
same,binding signal,ERG,"1.24 fold enrichment (6-mer frequency, TF over GST control)"
same,binding signal,ELF1,"1.26 fold enrichment (6-mer frequency, TF over GST control)"
same,binding signal,EHF,"1.18 fold enrichment (6-mer frequency, TF over GST control)"
same,binding signal,SPI1,"1.18 fold enrichment (6-mer frequency, TF over GST control)"
same,binding signal,SPIB,"1.19 fold enrichment (6-mer frequency, TF over GST control)"
same,binding signal,ELK3,"1.28 fold enrichment (6-mer frequency, TF over GST control)"
